Measurements taken from PMC7826789 (International Journal of Molecular Sciences, 2021).

How the values were obtained:
Settings in all cases: Compound Concentration (nM):1000
AMPK-alpha1 = test system: T1, AMPK-alpha1
T1 construct: gene PRKAA1

AMPK-alpha2 = test system: T2, AMPK-alpha2
T2 construct: gene PRKAA2

ANKK1 = test system: ANKK1
ARK5 = test system: T3, ARK5
T3 construct: gene NUAK1

ASK1 = test system: T4, ASK1
T4 construct: gene MAP3K5

ASK2 = test system: T5, ASK2
T5 construct: gene MAP3K6

AURKA = test system: AURKA
AURKB = test system: AURKB
AURKC = test system: AURKC
AXL = test system: AXL
BIKE = test system: T6, BIKE
T6 construct: gene BMP2K

BLK = test system: BLK
BMPR1A = test system: BMPR1A
BMPR1B = test system: BMPR1B
BMPR2 = test system: BMPR2
BMX = test system: BMX
BRAF(V600E) = test system: BRAF(V600E)
BRAF = test system: BRAF
BRK = test system: T7, BRK
T7 construct: gene PTK6

BRSK1 = test system: BRSK1
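Further: KINOMEscan scanMAX binding as percent activity remaining versus control; lower means stronger binding.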

SMILES | Percent Control (AMPK-alpha1) [%] | Percent Control (AMPK-alpha2) [%] | Percent Control (ANKK1) [%] | Percent Control (ARK5) [%] | Percent Control (ASK1) [%] | Percent Control (ASK2) [%] | Percent Control (AURKA) [%] | Percent Control (AURKB) [%] | Percent Control (AURKC) [%] | Percent Control (AXL) [%] | Percent Control (BIKE) [%] | Percent Control (BLK) [%] | Percent Control (BMPR1A) [%] | Percent Control (BMPR1B) [%] | Percent Control (BMPR2) [%] | Percent Control (BMX) [%] | Percent Control (BRAF(V600E)) [%] | Percent Control (BRAF) [%] | Percent Control (BRK) [%] | Percent Control (BRSK1) [%]
CN(C)CCNC(=O)Nc1ccc(N(C)c2ccnc(Nc3ccc(CS(C)(=O)=O)cc3)n2)cc1.Cl [GW830900A] | 87 | 74 | 88 | 48 | 100 | 80 | 8.8 | 4.4 | 4.5 | 58 | 5.1 | 93 | 100 | 52 | 100 | 98 | 100 | 100 | 96 | 90
CC(C)COC(=O)c1ccc2c(c1)/C(=C/Nc1ccc(S(N)(=O)=O)cc1)C(=O)N2 [GW416981X] | 100 | 92 | 44 | 97 | 100 | 85 | 66 | 65 | 35 | 100 | 27 | 100 | 100 | 96 | 30 | 100 | 97 | 100 | 100 | 100
O=C(Nc1n[nH]c2nc(-c3ccc(O)cc3)c(Br)cc12)C1CC1 [SB-725317] | 100 | 100 | 100 | 100 | 100 | 100 | 100 | 91 | 59 | 100 | 63 | 92 | 98 | 69 | 100 | 100 | 5.3 | 17 | 100 | 46
CCn1c(-c2nonc2N)nc2c(C#CC(C)(C)O)nc(OCCNC)cc21.Cl [GSK949675] | 100 | 100 | 100 | 100 | 95 | 100 | 90 | 100 | 100 | 100 | 75 | 96 | 89 | 89 | 100 | 100 | 100 | 100 | 100 | 100
CN1CCN(C(=O)c2ccc(NC(=O)Nc3ccc(N(C)c4ccnc(Nc5ccc(CS(C)(=O)=O)cc5)n4)cc3)cc2)CC1.Cl [GW830263A] | 82 | 87 | 28 | 78 | 100 | 67 | 0 | 0.4 | 0.2 | 9.7 | 2.4 | 87 | 32 | 1.1 | 56 | 59 | 85 | 89 | 95 | 100
COc1cc(N2CCN(C(C)C)CC2)ccc1Nc1nc(Nc2ccc(F)cc2C(=O)NC[C@@H](O)CO)c2cc[nH]c2n1 [GSK1392956A] | 100 | 100 | 92 | 67 | 100 | 73 | 95 | 91 | 90 | 46 | 81 | 99 | 100 | 88 | 97 | 100 | 90 | 94 | 100 | 100
C/C(Nc1ccc(S(N)(=O)=O)cc1)=C1/C(=O)Nc2ccccc21 [GW335962X] | 78 | 87 | 50 | 100 | 100 | 69 | 66 | 16 | 71 | 73 | 100 | 100 | 99 | 97 | 84 | 86 | 86 | 100 | 95 | 91
COc1cc2ncnc(Nc3ccc4c(cnn4Cc4ccccc4)c3)c2cc1OC.Cl [GW282449A] | 100 | 100 | 88 | 100 | 100 | 74 | 100 | 100 | 87 | 89 | 100 | 23 | 92 | 91 | 100 | 100 | 100 | 100 | 75 | 100
COc1ccccc1-c1cc(/C=C2\C(=O)Nc3ncc(Br)cc32)cc(Br)c1O [GW442130X] | 100 | 94 | 100 | 100 | 98 | 100 | 25 | 48 | 80 | 92 | 100 | 63 | 86 | 85 | 97 | 100 | 68 | 78 | 100 | 98
NS(=O)(=O)c1ccc(Nc2ncc(-c3ccccc3)o2)cc1 [GW572399X] | 100 | 95 | 82 | 100 | 100 | 77 | 100 | 43 | 100 | 100 | 100 | 89 | 100 | 83 | 100 | 100 | 80 | 95 | 100 | 100
CCS(=O)(=O)c1ccc(OC)c(Nc2ncc(-c3cccc(F)c3)o2)c1 [GW621970X] | 100 | 91 | 100 | 100 | 100 | 75 | 100 | 89 | 100 | 97 | 100 | 16 | 95 | 64 | 100 | 100 | 73 | 91 | 100 | 100
Cl.O=C(Nc1ccc(Oc2ccc3[nH]c(NC(=O)c4ccccc4)nc3c2)cc1)Nc1cc(C(F)(F)F)ccc1F [GW709042A] | 56 | 100 | 95 | 100 | 100 | 80 | 82 | 61 | 37 | 0 | 100 | 98 | 98 | 94 | 100 | 94 | 34 | 58 | 100 | 100
NS(=O)(=O)c1ccc(N/N=C2\C(=O)Nc3ccc(C(=O)NCCc4c[nH]cn4)cc32)cc1 [GW300660X] | 100 | 100 | 59 | 80 | 100 | 65 | 72 | 55 | 99 | 100 | 100 | 100 | 100 | 95 | 87 | 100 | 86 | 100 | 100 | 100
C[C@@H](Oc1cc(-n2cnc3ccc(OC4CCN(C)CC4)cc32)sc1C(N)=O)c1ccccc1Cl [GSK579289A] | 45 | 100 | 63 | 19 | 99 | 66 | 76 | 94 | 65 | 67 | 19 | 94 | 72 | 67 | 78 | 98 | 82 | 95 | 77 | 64
COc1cc2ncn(-c3cc(O[C@H](C)c4ccccc4Cl)c(C(N)=O)s3)c2cc1OC [GSK237701A] | 54 | 100 | 100 | 29 | 100 | 97 | 87 | 38 | 74 | 50 | 1.4 | 68 | 100 | 88 | 72 | 75 | 75 | 100 | 100 | 76
COc1ccc2cc(-c3c(-c4ccncc4)nc(-c4ccc(S(C)(=O)=O)cc4C)n3C)ccc2c1 [SB-633825] | 53 | 90 | 100 | 100 | 83 | 74 | 87 | 66 | 85 | 88 | 100 | 52 | 79 | 63 | 91 | 54 | 86 | 97 | 44 | 100
CCS(=O)(=O)c1ccc(OC)c(Nc2ncc(-c3cccc(OC)c3)o2)c1 [GW580509X] | 100 | 100 | 95 | 100 | 100 | 85 | 88 | 83 | 100 | 95 | 100 | 21 | 100 | 45 | 100 | 100 | 78 | 86 | 100 | 100
CC1=C(C(=O)Nc2ccc3[nH]ncc3c2)C(c2ccc3ccccc3c2)CC(=O)N1 (centres unmarked) [GSK270822A] | 76 | 81 | 100 | 81 | 98 | 84 | 39 | 49 | 62 | 91 | 100 | 35 | 100 | 43 | 75 | 78 | 80 | 100 | 80 | 100
COc1cc(C)c(N(C)C(=O)CN(C)C)cc1Nc1nc(Nc2cccc(F)c2C(N)=O)c2cc[nH]c2n1 [GSK2219385] | 100 | 100 | 94 | 86 | 100 | 70 | 85 | 93 | 90 | 76 | 77 | 100 | 93 | 95 | 91 | 92 | 82 | 72 | 100 | 100
